High-throughput results deposited in PubChem BioAssay by several laboratories.
Compounds with a hit are over-represented: about 7% of the library has one in this group of screens.
proKLK7 act = proKLK7 (human) activation, primary screen; P49862; purified proKLK7, EDANS-DABCYL substrate fluorescence; 100% is mature enzyme control, 0% vehicle; activation, % at 7 µM; 370,000 tested, 0.9% active; AID 652039;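 active means activation above the mean of all tested compounds plus 3 SD, computed per campaign excluding outliers beyond control limits, cut at about 13% in these data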
GRIN3A LBD mod = NR3A (human) ligand-binding domain modulation; NR3A LBD differential scanning fluorimetry, Tm shift; 0% = protein alone, 100% = glycine-bound protein; Tm shift relative to glycine control, % at 25 µM; 340,000 tested, 2.5% active; AID 1259313;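 active means melting temperature shift of at least 10% of the positive control shift, at one fixed dose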
ADAM17 inh = inhibits human ADAM17. 370,000 tested, 0.83% active. P78536. recombinant ADAM17, EDANS/DABCYL FRET peptide cleavage. AID 720648. inhibition, % at 6.95 µM;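 active means inhibition above the mean of compounds lying between control limits plus 3 SD, set per campaign, cut at about 8.5% in these data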
rCAG binder = molecules binding r(CAG) RNA repeats | AID 651821 | inhibition, % at 3 µM | r(CAG) RNA repeat, TO-PRO-1 dye displacement fluorescence | 370,000 tested, 1.3% active;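 active means inhibition above the plate cutoff, the mean of all test compounds on that plate plus 3 SD, cut at about 35% in these data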;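 further: higher means more dye released from RNA so lower well fluorescence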
AHR activator = activators of human aryl hydrocarbon receptor. P35869. AHR-responsive luciferase reporter cells, luminescence. activation, % at 5 µM. 320,000 tested, 2.5% active; in the data active means activation above about 47%
ADAM10 inh = inhibitors of human ADAM10. 370,000 tested, 0.62% active. inhibition, % at 7 µM. recombinant ADAM10, EDANS/DABCYL FRET peptide cleavage, 3 h;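 active means inhibition above a per-campaign cutoff equal to the mean of compounds falling between control-based bounds plus 3 SD, cut at about 20% in these data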
Target sequence (O14672 214-748 limits assumed): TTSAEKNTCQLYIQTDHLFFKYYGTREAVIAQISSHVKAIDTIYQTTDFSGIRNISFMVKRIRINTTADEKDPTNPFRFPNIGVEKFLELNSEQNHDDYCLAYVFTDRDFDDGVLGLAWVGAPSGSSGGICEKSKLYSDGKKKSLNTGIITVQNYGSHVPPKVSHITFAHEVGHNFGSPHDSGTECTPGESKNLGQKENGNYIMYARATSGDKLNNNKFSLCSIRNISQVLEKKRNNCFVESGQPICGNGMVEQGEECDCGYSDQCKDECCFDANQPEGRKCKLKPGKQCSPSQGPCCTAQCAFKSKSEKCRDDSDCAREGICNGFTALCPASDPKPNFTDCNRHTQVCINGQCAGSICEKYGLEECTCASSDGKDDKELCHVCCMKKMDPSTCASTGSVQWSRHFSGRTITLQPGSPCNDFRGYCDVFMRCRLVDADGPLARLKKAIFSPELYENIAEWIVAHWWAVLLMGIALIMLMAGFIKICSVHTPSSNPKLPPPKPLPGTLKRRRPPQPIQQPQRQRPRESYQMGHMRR
A number is an active result; i = inactive; nt = no result given.

SMILES | proKLK7 act | GRIN3A LBD mod | ADAM17 inh | rCAG binder | AHR activator | ADAM10 inh
Cn1c(-c2ccccc2)c(/C=N/NC(=O)c2cccnc2)c2ccccc21 | i | i | i | i | 59 | i
COC(=O)C1=C(C)N(Cc2ccccc2)C(=S)N[C@H]1c1ccccc1 | i | i | i | i | i | i
CC(C)(C)OC(=O)Nc1ccccc1-n1nnnc1C(C(=O)c1ccc(F)cc1)N1CCN(c2ccccn2)CC1 (configuration not stated) | i | nt | i | i | nt | i
CCOC(=O)Cc1csc(NC(=O)Nc2ccc(C)cc2)n1 | i | 14 | i | i | i | i
CC(NC(=O)c1ccccc1Cl)c1nnc(SCC(=O)Nc2ccc(C(=O)O)cc2)n1C (configuration not stated) | i | 16 | i | i | i | i
CN(/N=C/c1cccnc1)c1cnn(-c2ccc(F)c(Cl)c2)c(=O)c1Cl | i | i | i | i | i | i
C=CCN1[C@H](CC(C)C)COc2cc(N3CCSCC3)ccc2S1(=O)=O | i | nt | i | i | nt | i
CCCn1c(COc2ccccc2)nc2ccccc21 | i | i | i | i | i | i
CC(=O)CC[C@H]1CC[C@]2(CCCN(S(=O)(=O)C3CCCCC3)C2)O1 | i | nt | i | i | nt | i
CC(=O)NS(=O)(=O)c1ccc(NC(=O)C2c3ccccc3Oc3ccccc32)cc1 | i | 11 | i | i | i | i
COc1ccc(S(=O)(=O)N[C@@H](C)C(=O)OCC(=O)Nc2cc3oc4ccccc4c3cc2OC)cc1 | i | 25 | i | i | i | i
COc1ccccc1-c1sc2ccccc2c1-c1ccc2c(c1)OCO2 | i | i | i | i | i | i
Cc1cc(C)cc(NC(=O)Nc2ccc3ccccc3n2)c1 | i | i | i | i | 56 | i
O=C(NNC(=O)c1ccncc1)Nc1ccc(Br)cc1 | i | 13.8 | i | i | nt | i
O=C1N=C(N2CCCCC2)S/C1=C\c1ccncc1 | i | i | i | i | i | i
CC(C)CN1CCC(CN2C(=S)NC[C@@H]2Cc2ccccc2)CC1 | i | nt | i | i | nt | i
O=C(O)CN1C(=O)/C(=C/c2cccc(Cl)c2)Oc2ccccc21 | i | i | i | 52 | i | i
O=S(=O)(c1ccccc1Cl)N1CCCC1c1nc(-c2ccccc2Cl)no1 (configuration not stated) | i | i | i | i | i | i
COC(=O)[C@]12C[C@H](CC(=O)NCCCN3CCCC3=O)C(=O)N(Cc3ccc4c(c3)OCO4)C1=C[C@H](C(C)(C)C)O[C@@H]2C | i | nt | i | i | nt | i
CCN(CC)C(CNC(=O)CSc1nnnn1-c1c(C)cccc1C)c1ccco1 (configuration not stated) | i | i | i | i | nt | i
CN(C)S(=O)(=O)c1ccc2nc(NC(=O)c3cccs3)sc2c1 | i | i | i | i | i | i
Cc1cc2c(s1)c1cnn(Cc3c(Cl)ccc(C)c3F)c(=O)c1n2C | nt | nt | i | nt | nt | i
O=C(CSc1nnc(CNc2ccc(F)cc2)o1)N1c2ccccc2Sc2ccccc21 | i | i | i | i | i | 24
CCOc1ccc(NC(=O)Nc2cc(-c3ccccc3)sc2C(=O)OC)cc1 | i | 21 | i | i | 47 | i
COc1ccc(F)cc1-c1cc(C(C)=O)c2n(c1=O)CCC2 | i | nt | i | i | nt | i
SMILES | proKLK7 act | GRIN3A LBD mod | ADAM17 inh | rCAG binder | AHR activator | ADAM10 inh
O=C(NCc1ccccc1)[C@@H]1CCCN1C(=O)[C@H]1CCCN1C(=O)N1CCCCC1 | i | nt | i | i | nt | i
Cn1cnc(S(=O)(=O)Nc2ccc(Cl)c(C(F)(F)F)c2)c1 | i | 14 | i | i | i | i
CNC(C)C#Cc1ccc2oc3cc(C)c(C)cc3c(=O)c2c1 (configuration not stated) | i | i | i | i | i | i
COc1ccc(OC)c(NC(=O)NCc2cccnc2)c1 | i | i | i | i | 58 | i
Cc1ccc(C(=O)OCC(=O)c2c(N)n(C)c(=O)n(C)c2=O)cc1S(=O)(=O)N1CCCCC1 | i | 10 | i | i | i | i
O=C(N/N=C\c1ccccc1)c1cccc(C(=O)N/N=C\c2ccccc2)n1 | i | i | i | i | 70.5 | i
N#C/C(=C\c1c(N2CCC(C(N)=O)CC2)nc2ccccn2c1=O)S(=O)(=O)c1ccc(Cl)cc1 | i | i | i | i | i | i
CN1CCN(S(=O)(=O)c2ccc(NC(=O)c3ccc(Br)s3)cc2)CC1 | i | 29 | i | i | i | i
CN1CC(C(=O)O)Cc2c1ccc1ccccc21 (configuration not stated) | i | i | i | i | 53.5 | i
O=C(NCC1CCN(C(=O)C(=O)c2cccs2)CC1)c1cccnc1 | i | nt | i | i | nt | i
COc1ccc(NC(=O)c2cccs2)cc1 | i | i | i | i | i | i
Cc1cc(N=Nc2ccc(C)c(N=Nc3cc(C)c(N)cc3N)c2)c(N)cc1N | i | 10 | i | i | i | i
c1ccc2sc(Sc3ncnc4sccc34)nc2c1 | i | i | i | i | 49 | i
Cc1ccccc1NCCC(=O)Nc1ccc(Cl)cc1 | i | 14 | i | i | i | i
CCOC(=O)C1=C(C(=O)OCC)C2N(Cc3ccc(Br)cc3)c3ccccc3[C@@]23C[C@@H](C(=O)OC)N(S(=O)(=O)c2ccc(Br)cc2)C3=N1 (some centres not stated) | i | nt | i | i | nt | i
CC(=O)Nc1ccc(CCNC(=O)c2ccc3ccccc3c2O)cc1 | i | 24.1 | i | i | nt | i
CCOC(=O)CC[C@H]1CC[C@]2(CCCN(C(=O)c3cccnc3)C2)O1 | i | nt | i | i | nt | i
O=C(Nc1cccc(-c2csc(Nc3cccc(C(F)(F)F)c3)n2)c1)c1cc([N+](=O)[O-])cc(C(F)(F)F)c1 | i | i | i | i | i | i
COc1ccc(-c2nc(C#N)c(NCCCn3ccnc3)o2)cc1OC | i | i | i | i | 70 | i
COc1ccc(Cc2nc(-c3ccc(Br)o3)no2)cc1OC | i | i | i | i | 47 | i
CCOC(=O)CC[C@H]1CC[C@]2(CCCN(C(=O)c3ccco3)C2)O1 | i | nt | i | i | nt | i
CCOC(=O)c1sc(=S)n(-c2ccccc2OC)c1N | i | 16 | i | i | i | i
CCN(CC)C(=O)CC[C@@H]1CC[C@]2(CCCN(C(=O)c3ccno3)C2)O1 | i | nt | i | i | nt | i
O=C(Nc1ccc(-c2nc3ccccc3[nH]2)cc1)c1ccco1 | nt | 35 | nt | nt | i | nt
CCC(=O)N1CCc2cc(Br)c(S(=O)(=O)NCc3ccccc3OC)cc21 | i | nt | i | i | nt | i
SMILES | proKLK7 act | GRIN3A LBD mod | ADAM17 inh | rCAG binder | AHR activator | ADAM10 inh
CCCCOc1cccc2c(=O)n(CC(=O)Nc3ccc4c(c3)OCCO4)ccc12 | i | nt | i | i | nt | i
O=C(NCc1ccco1)c1cc2nc(-c3ccc4c(c3)OCO4)cc(C(F)(F)F)n2n1 | i | i | i | i | 63 | i
CCOc1ccc(NC(=S)NN2C(C)CCCC2C)cc1 (configuration not stated) | i | 12 | i | i | i | i
CC(=O)N/N=C(\C)c1cccc(C(F)(F)F)c1 | i | i | i | i | i | i
CC1(c2nnc(-c3cccc(Cl)c3)o2)CC(c2cccc(Cl)c2)=NO1 (configuration not stated) | i | i | i | i | i | i
N#C/C(=C/c1ccc(N2CCCC2)c([N+](=O)[O-])c1)c1nc2ccccc2[nH]1 | i | 12 | i | i | i | i
N#Cc1ccccc1NC(=O)CC1c2ccccc2Oc2ccccc21 | i | 13 | i | i | i | i
